# Inconclusive results are not listed. Calls of active or inactive are those of the source. Calls come from the whole dose curve; as a rule, active = well fitted cell-killing curve with a large enough effect in the repeat runs; inconclusive = weak or mixed curves, or effect the other way; inactive = flat fitted curve, though single readings scatter.
# Assay: qHTS assay to identify small molecule agonists of the estrogen receptor beta (ER-beta) signaling pathway - cell viability counter screen (AID 1259380); note: nearly all actives have a fitted effect of over 30% in size
# Conditions: ER-beta-bla HEK293T viability, CellTiter-Glo luminescence, 16 h; series mostly up to 92.4 µM; activity change, negative = cytotoxicity: at the top concentration
# Source text: National Center for Advancing Translational Sciences [NCATS]
# NIH Chemical Genomics Center [NCGC]
# U.S. Environmental Protection Agency [EPA]
# National Institutes of Environmental Health Sciences [NIEHS]
# National Toxicology Program [NTP]
# U.S. Food and Drug Administration [FDA]
# Estrogen receptor (ER), a nuclear hormone receptor, plays an important role in development, metabolic homeostasis and reproduction. Two subtypes of ER, ER-alpha and ER-beta, have similar expression patterns with some uniqueness in both types. Endocrine disrupting chemicals (EDCs) and their interactions with steroid hormone receptors like ER causes disruption of normal endocrine function. To identify the compounds that activate ER signaling, an ER beta-UAS-bla GripTite cell line (Life Technologies, Madison, WI, USA) containing a beta-lactamase reporter gene under the control of an UAS response element was used to screen Tox21 10K compound library. The cytotoxicity of the Tox21 compound library against the ER-beta-bla cell line was tested in parallel by measuring the cell viability using CellTiter-Glo assay in the same wells.
# Tox21 Assay Protocol Summary:
# ER-beta-UAS-bla HEK293T cells were dispensed at 2,000 cells/5 uL of assay medium containing 2% charcoal stripped FBS per well into black wall/clear-bottom 1536-well plates using a Multidrop Combi (ThermoFisher Scientific, Waltham, MA) dispenser. After the assay plates were incubated at a 37C and 5% CO2 for 6 hr, 23 nL of compounds dissolved in DMSO, positive controls or DMSO only was transferred to the assay plate by a Pintool station (Kalypsys, San Diego, CA). The plates were incubated at 37C and 5% CO2 for 16 hr. Then 1 uL of LiveBLAzerTM B/G FRET substrate was added using a BioRAPTR FRD (Flying Reagent Dispenser, Aurora Discovery, San Diego, CA) and then the plates were incubated at room temperature for 2 hours, and fluorescence intensity was measured by an Envision plate reader (PerkinElmer, Shelton, CT). For cell viability readout that measures cytotoxicity, 4 uL/well of CellTiter-Glo reagent was added into the assay plates using a FRD. After 30 min incubation at room temperature, the luminescence intensity in the plates was measured using a ViewLux (PerkinElmer) plate reader.
# % is set by controls: 0 for no effect and ±100 for the full control effect; potency is the fitted concentration of half-maximal effect.
SMILES,Potency,"activity change, negative = cytotoxicity"
CCCCCCCCCCCC[N+](C)(C)CC(=O)[O-],24.3 µM (active),
OCC1CC=CCC1 (stereo not given),,2.11% (inactive)
CC(CCc1ccc2c(c1)OCO2)NN (stereo not given),,1% [at 42.5 µM] (inactive)
N#C/C(=C1\SCC(c2ccccc2Cl)S1)n1ccnc1 (stereo not given),,3.2% [at 42.5 µM] (inactive)
CC1(C)C(=O)N(Br)C(=O)N1Cl,,-5.1% (inactive)
CCCc1c(OCCCOc2ccc(OCC(=O)O)cc2)ccc(C(C)=O)c1O,17.2 µM (active),
CC(=O)Nc1ccc(N)cc1,,0.928% (inactive)
Cc1cc2nc3ccc(=[N+](C)C)cc-3sc2cc1N,4.22 µM (active),
CCCC(=O)O[C@]1(C(=O)COC(=O)CC)CC[C@H]2[C@@H]3CCC4=CC(=O)CC[C@]4(C)[C@H]3[C@@H](O)C[C@@]21C,,1.26% [at 19 µM] (inactive)
CCCCOC(=O)CCS,,2.38% (inactive)
N#C[C@@H]1C[C@@H]2C[C@@H]2N1C(=O)[C@@H](N)C12CC3CC(CC(O)(C3)C1)C2,,0.298% [at 42.5 µM] (inactive)
CO[C@H]1O[C@H](CO)[C@@H](O)[C@H](O)[C@H]1O,,1.49% (inactive)
O=C(O)c1ccc(CO)o1,,3.61% (inactive)
CN1CCN(c2c(F)cc3c(=O)c(C(=O)O)cn4c3c2OCN4C)CC1,,3.44% [at 19 µM] (inactive)
CCCCCCOC(=O)C(C)C,,-1.1% (inactive)
O=C(OCCOCCO)c1ccccc1Nc1cccc(C(F)(F)F)c1,,-13.4% [at 42.5 µM] (inactive)
Cc1ccc(S(=O)(=O)NC2CCCCC2)cc1,,-2.35% (inactive)
CN1C(=O)CC(C)(c2ccccc2)C1=O (stereo not given),,3.82% [at 42.5 µM] (inactive)
CN(C)CCOC1=Cc2ccccc2Sc2ccc(Cl)cc21,26.6 µM (active),
CCCCCCCCCCCC(=O)[O][Sn]([CH2]CCC)([CH2]CCC)[O]C(=O)CCCCCCCCCCC,,-12.8% [at 42.5 µM] (inactive)

SMILES,Potency,"activity change, negative = cytotoxicity"
CCCCCCCCCOC(C)=O,,5.56% (inactive)
O=C(N[C@@H](c1ccccc1)[C@@H]1CCCCN1)c1cccc(C(F)(F)F)c1Cl,54.5 µM (active),
CC(C)CCCCCOC(=O)CCCCC(=O)OCCCCCC(C)C,,-4.82% (inactive)
O=C(O)c1ccccc1NCCc1ccccc1,,-2.73% [at 42.5 µM] (inactive)
CC(C)C(=O)O,,2.95% (inactive)
COC(=O)c1cc(Cl)ccc1NS(=O)(=O)C(F)(F)F,,1.82% [at 42.5 µM] (inactive)
O=C(CCCCCCC(=O)Nc1ccccc1)NO,2.66 µM (active),
[O]=[Bi],,4.86% [at 8.39 µM] (inactive)
CNCCCC1c2ccccc2C=Cc2ccccc21,23.7 µM (active),
NC(=O)Nc1ccc(Cl)c(Cl)c1,,-18.7% (inactive)
CCc1c2c(nc3ccc(OC(=O)N4CCC(N5CCCCC5)CC4)cc13)-c1cc3c(c(=O)n1C2)COC(=O)[C@]3(O)CC,,6.87% [at 42.5 µM] (inactive)
CN(C)C(=O)Nc1ccc(Oc2ccc(Cl)cc2)cc1,,-4.8% (inactive)
CC(=O)Nc1ccccc1C,,-2.61% (inactive)
Cc1ccccc1N1C(=O)c2cc(S(N)(=O)=O)c(Cl)cc2NC1C (stereo not given),,1.39% [at 42.5 µM] (inactive)
CC(C)CCCC(=O)O,,7.66% (inactive)
Cc1cc(S(=O)(=O)O)ccc1N=Nc1c(O)ccc2ccccc12,,-1.68% (inactive)
CC1=CC(=O)CC(C)(C)C1(O)/C=C/C(C)=C\C(=O)O (stereo not given),,2.62% (inactive)
Nc1ccc(S(=O)(=O)O)cc1,,-1.59% (inactive)
CCCCC(CC)COC(=O)COc1ccc(Cl)cc1C (stereo not given),,7.15% (inactive)
CCOCCn1c(C2CCN(CCc3ccc(C(C)(C)C(=O)O)cc3)CC2)nc2ccccc21,,1.81% [at 42.5 µM] (inactive)
